From PubChem BioAssay (NCI)
The panel holds about 79,000 compounds, 15% with a hit somewhere; the sample as a whole holds those more often. Calls of active or inactive are those of the source. Rule as the data show it: active = growth inhibition above about 70%; inactive = the rest.

test: NCI Yeast Anticancer Drug Screen. Data for the rad50 strain (AID 155);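 also: 0% = growth of vehicle-only cultures of the same strain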; conditions: S. cerevisiae rad50 strain growth inhibition; at 5.0 µM (retest, dose inferred, filed as 0.5); stronger effect = higher value
Method in brief: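 A DNA repair-deficient yeast mutant serves as the test organism; compound-induced growth inhibition is calculated against vehicle-treated cells.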

Structure (SMILES)	growth inhibition
O=C1C(=O)C(CCCO)(CCCO)CCCCCCCCC1(CCCO)CCCO	-9% (inactive)
CC(C)(C)C(=O)CC(=O)C(F)(F)C(F)(F)C(F)(F)F.CC(C)(C)C(=O)CC(=O)C(F)(F)C(F)(F)C(F)(F)F.CC(C)(C)C(=O)CC(=O)C(F)(F)C(F)(F)C(F)(F)F.[Er]	92% (active)
CCCCC(CC)COC(=O)c1cc2ccccc2oc1=O (stereo not given)	3% (inactive)
Nc1ccc(-c2nc3ccccc3s2)cc1I	34% (inactive)
CN1CCC(CCC(=O)OC(C)(C)C)(CN2c3ccccc3Sc3ccccc32)C1 (stereo not given)	-4% (inactive)
COc1cc(C(=O)C=[N+]=[N-])c([N+](=O)[O-])c(OC)c1OC	12% (inactive)
COc1ccc(-n2cc(-c3ccc(Cl)cc3)c3c(N)ncnc32)cc1	20% (inactive)
COc1ccccc1/C=C1\SC(=S)N(/C=C2\C(=O)Oc3ccccc3C2=O)C1=O	1% (inactive)
F[Si](c1ccccc1)(c1ccccc1)c1ccccc1	-3% (inactive)
Cc1c2ccnc(-c3ccc(F)cc3)c2cc2c1[nH]c1ccccc12	-3% (inactive)
CCN(CC)CCNc1c(OC)cc(C)c2sc3ccccc3c(=O)c12	8% (inactive)
O=c1cccc(C2CCc3cc(O)ccc3C2)[nH]1 (stereo not given)	-5% (inactive)
O/N=C1\c2ccccc2-c2ccc(Cl)cc21	6% (inactive)
CCCCN(CCCC)CC(O)c1cc(-c2ccc(Cl)cc2)nc2c(Cl)cccc12 (stereo not given)	1% (inactive)
CN(C)c1ccc(-c2c(C#N)c(S)n(NS(=O)(=O)c3ccccc3)c(=O)c2C#N)cc1	94% (active)
Clc1ccc2ns[s+]c2c1	8% (inactive)
COc1ccc2c(c1)CC/C(=C\c1ccc(OCCN(C)C)cc1)C2=O	12% (inactive)
CCCCOC(=O)c1cnc[nH]c1=O	3% (inactive)
COC(=O)c1c(C)cccc1C1CN=NC12Cc1ccc(C)c(C)c1C2=O (stereo not given)	2% (inactive)
CC1CCN(CCOC(=O)C(c2ccccc2)C2C=CCCC2)C1 (stereo not given)	8% (inactive)

Structure (SMILES)	growth inhibition
CNCC(OB(c1ccccc1)c1ccccc1)c1ccccc1 (stereo not given)	4% (inactive)
O=C1CCC(Cc2ccc(C(F)(F)F)cc2)C(=O)N1 (stereo not given)	-3% (inactive)
CC(C)(Br)C(Br)C(=O)C(Br)C(C)(C)Br (stereo not given)	-1% (inactive)
CCCCCCCCN(CCCCCCCC)CC(O)c1cc2c(c3ccccc13)CCCC2 (stereo not given)	10% (inactive)
Brc1ccc(CCNCCN2CCCCC2)cc1	19% (inactive)
CC(C)=NNc1ncnc2nc[nH]c12	11% (inactive)
CC1=C/C(=C\c2ccc([N+](=O)[O-])o2)C(=O)O1	95% (active)
CCOC(=O)C(=O)Nc1nc2c(s1)C(=O)c1ccccc1C2=O	14% (inactive)
CC1CC2(C)ON=C(c3ccccc3)N2c2ccccc2S1 (stereo not given)	-25% (inactive)
N#CC(CC(Br)CBr)(c1ccccc1)c1ccccc1 (stereo not given)	8% (inactive)
Oc1ccc(-c2ccccc2)cc1Cl	-1% (inactive)
C=CCSc1nc2ccccc2c(=O)n1Cc1ccco1	50% (inactive)
CCOC(=O)c1ccc(O)c(OC)c1	-2% (inactive)
O=C(COc1ccc2ccccc2c1)NC1c2ccccc2Oc2ccccc21	77% (active)
O=S(=O)(c1ccccc1)n1cc(C[P+](c2ccccc2)(c2ccccc2)c2ccccc2)c2ccccc21	21% (inactive)
CC/C(=N\O)c1ccc2cc(Br)c3ccccc3c2c1	5% (inactive)
CCOC(=O)C(C)(C)Oc1ccc2c(=O)cc(-c3ccccc3)oc2c1	-8% (inactive)
CC(O)c1c2ccccc2cc2ccccc12 (stereo not given)	-17% (inactive)
CC(=O)OC1CCC2(C)C(CCC3C4=CCC(C5COC(=O)C5)C4(C)CCC32)C1 (stereo not given)	-1% (inactive)
NC(C(=O)O)C1=CCCCCC1 (stereo not given)	2% (inactive)

same assay, conditions: S. cerevisiae rad50 strain growth inhibition; at 50.0 µM (retest, dose inferred, filed as 5.0); stronger effect = higher value

Structure (SMILES)	growth inhibition
O=C1C(=O)C(CCCO)(CCCO)CCCCCCCCC1(CCCO)CCCO	-3% (inactive)
CC(C)(C)C(=O)CC(=O)C(F)(F)C(F)(F)C(F)(F)F.CC(C)(C)C(=O)CC(=O)C(F)(F)C(F)(F)C(F)(F)F.CC(C)(C)C(=O)CC(=O)C(F)(F)C(F)(F)C(F)(F)F.[Er]	28% (inactive)
CCCCC(CC)COC(=O)c1cc2ccccc2oc1=O (stereo not given)	7% (inactive)
Nc1ccc(-c2nc3ccccc3s2)cc1I	71% (active)
CN1CCC(CCC(=O)OC(C)(C)C)(CN2c3ccccc3Sc3ccccc32)C1 (stereo not given)	98% (active)
COc1cc(C(=O)C=[N+]=[N-])c([N+](=O)[O-])c(OC)c1OC	77% (active)
COc1ccc(-n2cc(-c3ccc(Cl)cc3)c3c(N)ncnc32)cc1	99% (active)
COc1ccccc1/C=C1\SC(=S)N(/C=C2\C(=O)Oc3ccccc3C2=O)C1=O	12% (inactive)
F[Si](c1ccccc1)(c1ccccc1)c1ccccc1	75% (active)
Cc1c2ccnc(-c3ccc(F)cc3)c2cc2c1[nH]c1ccccc12	1% (inactive)
CCN(CC)CCNc1c(OC)cc(C)c2sc3ccccc3c(=O)c12	75% (active)
O=c1cccc(C2CCc3cc(O)ccc3C2)[nH]1 (stereo not given)	3% (inactive)
O/N=C1\c2ccccc2-c2ccc(Cl)cc21	35% (inactive)
CCCCN(CCCC)CC(O)c1cc(-c2ccc(Cl)cc2)nc2c(Cl)cccc12 (stereo not given)	6% (inactive)
CN(C)c1ccc(-c2c(C#N)c(S)n(NS(=O)(=O)c3ccccc3)c(=O)c2C#N)cc1	96% (active)
Clc1ccc2ns[s+]c2c1	78% (active)
COc1ccc2c(c1)CC/C(=C\c1ccc(OCCN(C)C)cc1)C2=O	19% (inactive)
CCCCOC(=O)c1cnc[nH]c1=O	17% (inactive)
COC(=O)c1c(C)cccc1C1CN=NC12Cc1ccc(C)c(C)c1C2=O (stereo not given)	31% (inactive)
CC1CCN(CCOC(=O)C(c2ccccc2)C2C=CCCC2)C1 (stereo not given)	34% (inactive)

Structure (SMILES)	growth inhibition
CNCC(OB(c1ccccc1)c1ccccc1)c1ccccc1 (stereo not given)	99% (active)
O=C1CCC(Cc2ccc(C(F)(F)F)cc2)C(=O)N1 (stereo not given)	7% (inactive)
CC(C)(Br)C(Br)C(=O)C(Br)C(C)(C)Br (stereo not given)	8% (inactive)
CCCCCCCCN(CCCCCCCC)CC(O)c1cc2c(c3ccccc13)CCCC2 (stereo not given)	95% (active)
Brc1ccc(CCNCCN2CCCCC2)cc1	65% (inactive)
CC(C)=NNc1ncnc2nc[nH]c12	3% (inactive)
CC1=C/C(=C\c2ccc([N+](=O)[O-])o2)C(=O)O1	99% (active)
CCOC(=O)C(=O)Nc1nc2c(s1)C(=O)c1ccccc1C2=O	96% (active)
CC1CC2(C)ON=C(c3ccccc3)N2c2ccccc2S1 (stereo not given)	98% (active)
N#CC(CC(Br)CBr)(c1ccccc1)c1ccccc1 (stereo not given)	11% (inactive)
Oc1ccc(-c2ccccc2)cc1Cl	98% (active)
C=CCSc1nc2ccccc2c(=O)n1Cc1ccco1	59% (inactive)
CCOC(=O)c1ccc(O)c(OC)c1	10% (inactive)
O=C(COc1ccc2ccccc2c1)NC1c2ccccc2Oc2ccccc21	93% (active)
O=S(=O)(c1ccccc1)n1cc(C[P+](c2ccccc2)(c2ccccc2)c2ccccc2)c2ccccc21	99% (active)
CC/C(=N\O)c1ccc2cc(Br)c3ccccc3c2c1	89% (active)
CCOC(=O)C(C)(C)Oc1ccc2c(=O)cc(-c3ccccc3)oc2c1	95% (active)
CC(O)c1c2ccccc2cc2ccccc12 (stereo not given)	72% (active)
CC(=O)OC1CCC2(C)C(CCC3C4=CCC(C5COC(=O)C5)C4(C)CCC32)C1 (stereo not given)	79% (active)
NC(C(=O)O)C1=CCCCCC1 (stereo not given)	-6% (inactive)
